# Reference: PubChem BioAssay (EPA / NIEHS)
# Where “and” joins values, the source holds several entries; their conditions need not be identical. Identical values can stand only once. Where a structure was tested more than once in an assay, its records may differ in their call. Calls of active or inactive are those of the source. How the source made its calls: active means hit-call score of the fitted dose curve at least 0.9, where 1 is the maximum; inactive means score below 0.9.
# Assay: ATG_VDRE_CIS: Attagene CIS-FACTORIAL HepG2 Assay for human Vitamin D Receptor Element (VDRE) (AID 2282968)
# Details: HepG2 VDRE cis-reporter transcription, actives raise or lower the signal
# Experimental: ATG_CIS is a cell-based, multiplexed-readout assay that uses HepG2, a human liver cell line, with measurements taken at 24 hours after chemical dosing in a 24-well plate.ATG_VDRE_CIS is one of 52 assay component(s) measured or calculated from the ATG_CIS assay. It is designed to make measurements of mRNA induction, a form of inducible reporter, as detected with fluorescence intensity signals by Reverse transcription polymerase chain reaction (RT-PCR) and Capillary electrophoresis technology.Data from the assay component ATG_VDRE_CIS was analyzed into 1 assay endpoint. This assay endpoint, ATG_VDRE_CIS, was analyzed with bidirectional fitting relative to DMSO as the negative control and baseline of activity. Using a type of inducible reporter, measures of mRNA for gain or loss-of-signal activity can be used to understand the reporter gene at the transcription factor-level as they relate to the gene VDR. Furthermore, this assay endpoint can be referred to as a primary readout, because this assay has produced multiple assay endpoints where this one serves a reporter gene function. To generalize the intended target to other relatable targets, this assay endpoint is annotated to the nuclear receptor intended target family, where the subfamily is non-steroidal.
# Human liver HepG2 cells are transiently transfected with multiple reporter transcription units (MRTUs) in 6-well plates using FuGene 6 reagent (Roche; 3 ml FuGene/1 mg DNA). The MRTU constructs are regulated by a cis-regulating element (promoter). […] A major difference between the CIS and TRANS system is that in CIS activities of endogenous TFs are measured, whereas the TRANS assay evaluates changes in activities of exogenous, chimeric NR-Gal4 proteins. […] At the end of 24 hour incubation, total RNA was isolated using TriZol reagent (Invitrogen). The isolated RNA is then reverse-transcribed using oligo(dT) primer and Mo-MLV reverse transcriptase (Invitrogen) with DNAse I (Ambion) treatment for 30 min. The one-tenth of the produced cDNA was amplified by PCR using Taq DNA polymerase (Invitrogen) and two reporter sequence-specific primers. The PCR products were fluorescently labeled by primer extension with 6-arboxyfluorescein (6-FAM) 5'-labeled reporter sequence-specific primer (2 min at 95 C, 20 s at 68 C and 10 min at 72 C) and these products were digested with 5U of HpaI (New England Biolabs) for 2h at 37 C. The fragments were purified using Qiaquick PCR columns (Qiagen), analyzed on an ABI 3130xL genetic analyzer (Applied Biosystems) with peak positions identified by using a set of X-rhodamine (ROX)-labeled MapMarker1000 molecular weight standards (BioVentures). The raw capillary electrophoresis data was processed using Attagraph software (Attagene).
SMILES,outcome,AC50
CCO[Si](C)(C)OCC,inactive,–
C=CC(=C)CC/C=C(\C)CCC=C(C)C,–,6.84 µM (active)
COC(O)c1ccccc1 (stereo not given),inactive,–
CC(C)(C)c1ccc(O)c(O)c1,–,4.28 µM (active) [middle of 5 runs]
Cc1ccc(C(=O)c2ccccc2)cc1,inactive,–
CCCCCCC(C)(C)C(=O)O,–,73.2 µM (active)
CC(C)(C)C1CCCCC1O (stereo not given),inactive,–
Cn1sccc1=O,inactive,–
O=C(O)C(=O)O,inactive,–
CCCCCCCCCCCC[N+](C)(C)Cc1ccccc1,inactive,13.2 µM (active)
FC(F)(F)C(F)(F)C(F)(F)Br,inactive,–
O=C(C=C(O)C(F)(F)F)C(F)(F)F,inactive,–
CCC1CO1 (stereo not given),inactive,–
Cc1[nH]nc2c1N=C(c1ccccc1Cl)c1cc([N+](=O)[O-])ccc1N2,inactive,–
CCCCCCCCCCCCOC(=O)c1cc(O)c(O)c(O)c1,inactive,–
CC1COCc2cc3c(cc21)C(C)(C)C(C)C3(C)C (stereo not given),–,50.7 µM (active)
CCCCCCCCCCCC[N+](C)(C)CCCCCCCCCCCC,–,8.42 µM (active)
FC(F)(F)C1(F)C(F)(F)C(F)(F)C(F)(F)C1(F)F,inactive,–
CCCCc1ccc2ccccc2c1S(=O)(=O)O,–,6.19 µM (active)

SMILES,outcome,AC50
COc1cc([N+](=O)[O-])ccc1N,inactive,–
COC(=O)C(F)(F)C(F)(F)C(F)(F)F,inactive,–
O=C1c2ccccc2C(=O)c2c(O)c(O)cc(O)c21,inactive,–
CCCCCCCCCCCC(=O)NCCCN(C)C,–,18 µM (active)
CCC(=O)O,inactive,–
CCc1cccc(CC)c1N(COC)C(=O)CS(=O)(=O)O,–,5.6 µM (active)
CCCC=O,inactive,–
CC(C)(O)C(=O)c1ccccc1,inactive,–
FC(F)(F)C(F)(F)C(F)(F)C(F)(F)I,inactive,–
CCC(C)c1ccccc1O (stereo not given),inactive,74.6 µM (active)
FC(F)(F)C1(F)C(F)(F)C(F)(F)C(F)(F)C(F)(C(F)(F)F)C1(F)F (stereo not given),inactive,–
CCCCCc1ccc(O)cc1,inactive,–
Oc1cccc2c(O)cccc12,inactive,–
O=C(O)c1cccc(C(=O)O)n1,inactive,–
FC(F)(F)N1C(F)(F)C(F)(F)OC(F)(F)C1(F)F,inactive,–
Clc1ccc(Nc2nnc(Cc3ccncc3)c3ccccc23)cc1,–,7.35 µM (active)
FC(OC(F)(F)C(F)(F)C(F)(F)F)C(F)(F)F (stereo not given),inactive,–
O=C(O)CN(CCCN(CC(=O)O)CC(=O)O)CC(=O)O,inactive,–
CC(C)c1c(C(=O)Nc2ccccc2)c(-c2ccccc2)c(-c2ccc(F)cc2)n1CC[C@@H](O)C[C@@H](O)CC(=O)O,–,14.2 µM (active) and 7.84 µM (active)
